Reference: ChEMBL document CHEMBL3988442, “University of Dundee, Small-Polar-MMV Screening Library” (2021)
For some of these results: Results with a measured potency or affinity are listed apart.

Assays:
Parameters in all cases: scale not given: direction of the effect not stated beside the values
[1] = biological target: Protein translocase subunit SecA (Escherichia coli (strain K12)) (UniProt P10408); experiment: Assay to Identify E. coli SecA ATPase Inhibitors; assay type: functional; details: 30 µM
Sequence of Protein translocase subunit SecA (Escherichia coli (strain K12)) (P10408 whole entry): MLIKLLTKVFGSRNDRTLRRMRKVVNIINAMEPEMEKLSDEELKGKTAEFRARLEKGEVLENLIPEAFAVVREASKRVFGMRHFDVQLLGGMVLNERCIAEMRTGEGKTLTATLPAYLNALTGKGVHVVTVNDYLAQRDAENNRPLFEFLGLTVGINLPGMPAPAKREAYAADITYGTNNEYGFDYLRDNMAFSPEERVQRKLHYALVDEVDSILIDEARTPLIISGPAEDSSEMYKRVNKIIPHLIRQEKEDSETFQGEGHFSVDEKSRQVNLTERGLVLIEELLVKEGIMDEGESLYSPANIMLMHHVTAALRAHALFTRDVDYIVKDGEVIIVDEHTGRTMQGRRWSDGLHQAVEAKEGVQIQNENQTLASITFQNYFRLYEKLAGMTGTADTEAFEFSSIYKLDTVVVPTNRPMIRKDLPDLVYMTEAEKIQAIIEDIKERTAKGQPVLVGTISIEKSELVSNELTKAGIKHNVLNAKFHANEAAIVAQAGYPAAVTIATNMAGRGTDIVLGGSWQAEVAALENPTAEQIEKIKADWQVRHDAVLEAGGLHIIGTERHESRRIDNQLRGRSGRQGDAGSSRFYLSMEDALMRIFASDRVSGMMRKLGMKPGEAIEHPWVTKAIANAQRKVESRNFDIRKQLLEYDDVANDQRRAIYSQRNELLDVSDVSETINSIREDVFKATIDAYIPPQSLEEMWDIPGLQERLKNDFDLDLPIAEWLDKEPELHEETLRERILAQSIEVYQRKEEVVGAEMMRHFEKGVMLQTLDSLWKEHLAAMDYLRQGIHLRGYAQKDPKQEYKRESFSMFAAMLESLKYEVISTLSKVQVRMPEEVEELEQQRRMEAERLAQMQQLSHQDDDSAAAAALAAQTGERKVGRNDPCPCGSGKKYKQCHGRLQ

[2] = biological target: T1, Ubiquitin-activating enzyme e1, putative (Leishmania donovani (strain BPK282A1)) (UniProt E9BSI1); experiment: Leishmania donovani Ubiquitin Activating Enzyme (LdE1); assay type: functional; details: 30 µM
T1 sequence (whole entry): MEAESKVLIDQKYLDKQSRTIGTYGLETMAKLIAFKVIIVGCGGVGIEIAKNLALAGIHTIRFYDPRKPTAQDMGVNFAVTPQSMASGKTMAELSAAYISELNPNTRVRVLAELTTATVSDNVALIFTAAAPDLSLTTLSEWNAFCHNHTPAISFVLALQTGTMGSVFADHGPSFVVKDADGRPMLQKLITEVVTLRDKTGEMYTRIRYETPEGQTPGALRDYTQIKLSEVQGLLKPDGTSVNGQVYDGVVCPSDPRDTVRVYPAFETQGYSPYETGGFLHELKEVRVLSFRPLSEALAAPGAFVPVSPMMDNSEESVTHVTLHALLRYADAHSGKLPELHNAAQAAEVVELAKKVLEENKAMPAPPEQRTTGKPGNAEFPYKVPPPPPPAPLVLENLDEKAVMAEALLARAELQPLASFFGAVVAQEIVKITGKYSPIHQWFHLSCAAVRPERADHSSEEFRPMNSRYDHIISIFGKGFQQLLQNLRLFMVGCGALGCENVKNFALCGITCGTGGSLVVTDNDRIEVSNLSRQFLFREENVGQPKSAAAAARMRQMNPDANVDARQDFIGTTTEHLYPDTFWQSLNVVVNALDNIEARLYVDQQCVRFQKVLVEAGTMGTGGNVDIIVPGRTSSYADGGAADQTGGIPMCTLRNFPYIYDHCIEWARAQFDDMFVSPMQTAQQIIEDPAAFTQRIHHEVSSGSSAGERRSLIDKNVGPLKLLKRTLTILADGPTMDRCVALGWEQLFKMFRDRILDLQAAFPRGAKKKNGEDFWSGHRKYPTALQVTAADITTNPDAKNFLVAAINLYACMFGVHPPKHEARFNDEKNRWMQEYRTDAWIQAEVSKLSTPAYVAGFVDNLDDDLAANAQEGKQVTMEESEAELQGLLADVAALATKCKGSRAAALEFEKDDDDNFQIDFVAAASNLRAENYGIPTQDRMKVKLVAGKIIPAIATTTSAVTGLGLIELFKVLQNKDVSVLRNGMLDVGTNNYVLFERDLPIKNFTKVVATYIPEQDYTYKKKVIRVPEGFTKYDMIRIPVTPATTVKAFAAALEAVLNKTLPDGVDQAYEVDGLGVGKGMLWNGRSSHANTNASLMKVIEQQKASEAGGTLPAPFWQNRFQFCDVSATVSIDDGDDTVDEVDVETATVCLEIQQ

[3] = biological target: AMP-activated protein kinase, AMPK (Homo sapiens) (UniProt P54646+O43741+P54619+Q9UGJ0+Q9Y478+Q13131+Q9UGI9); experiment: AMP-dependent Kinase enzyme assay. An in vitro enzyme assay that detects ADP turnover that is directly proportional to AMPK activity. This uses naive AMPK that is activated during the assay with MK-8722; assay type: functional; details: 30 µM
[4] = biological target: Sialic acid-binding Ig-like lectin 9 (Homo sapiens) (UniProt Q9Y336); experiment: Hs-Siglec9 ALPHAscreen SOP 20170721; details: 10 µM
Sequence of Sialic acid-binding Ig-like lectin 9 (Homo sapiens) (Q9Y336 whole entry): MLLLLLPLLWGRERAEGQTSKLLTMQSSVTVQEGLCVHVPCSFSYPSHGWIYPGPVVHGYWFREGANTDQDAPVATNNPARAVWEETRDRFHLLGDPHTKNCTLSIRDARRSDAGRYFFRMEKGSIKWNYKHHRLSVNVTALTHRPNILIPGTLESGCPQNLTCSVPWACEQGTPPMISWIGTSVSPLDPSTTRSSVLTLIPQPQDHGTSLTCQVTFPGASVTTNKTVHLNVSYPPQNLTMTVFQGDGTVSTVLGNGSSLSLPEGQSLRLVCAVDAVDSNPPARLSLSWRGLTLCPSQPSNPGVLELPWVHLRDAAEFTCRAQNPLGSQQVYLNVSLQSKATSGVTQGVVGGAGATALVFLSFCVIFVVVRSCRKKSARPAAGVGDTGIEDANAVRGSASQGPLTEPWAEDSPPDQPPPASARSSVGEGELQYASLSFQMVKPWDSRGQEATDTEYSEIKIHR

Trypanosoma cruzi = experiment: Trypanosoma cruzi phosphomannomutase and mannose-1-phosphate guanylyltransferase assay; assay type: functional; details: 10 µM
[5] = biological target: T2, Arginase-2, mitochondrial (Homo sapiens) (UniProt P78540); experiment: in vitro enzyme assay to detect the production of urea directly proportional to the activity of Arginase II; assay type: functional; details: 33.3 µM; further: in the data most compounds retested in dose-response had high values
T2 sequence (whole entry): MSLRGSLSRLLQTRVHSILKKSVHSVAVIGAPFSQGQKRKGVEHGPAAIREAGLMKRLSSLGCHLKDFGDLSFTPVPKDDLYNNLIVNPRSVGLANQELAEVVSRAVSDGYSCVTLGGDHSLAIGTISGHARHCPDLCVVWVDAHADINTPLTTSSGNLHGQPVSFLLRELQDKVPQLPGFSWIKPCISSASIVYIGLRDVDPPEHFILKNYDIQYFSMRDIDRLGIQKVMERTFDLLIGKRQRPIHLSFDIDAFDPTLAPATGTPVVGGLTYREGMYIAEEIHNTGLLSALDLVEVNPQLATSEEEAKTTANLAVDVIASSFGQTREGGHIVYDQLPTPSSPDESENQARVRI

[6] = biological target: T3, Proteasome subunit beta (Trypanosoma cruzi) (UniProt O96673); experiment: Trypanosoma cruzi proteasome chymotrypsin-like activity (TcProtChymo) assay.; further: in the data most compounds retested in dose-response had high values; assay type: functional; details: 9.37 µM
T3 sequence (whole entry): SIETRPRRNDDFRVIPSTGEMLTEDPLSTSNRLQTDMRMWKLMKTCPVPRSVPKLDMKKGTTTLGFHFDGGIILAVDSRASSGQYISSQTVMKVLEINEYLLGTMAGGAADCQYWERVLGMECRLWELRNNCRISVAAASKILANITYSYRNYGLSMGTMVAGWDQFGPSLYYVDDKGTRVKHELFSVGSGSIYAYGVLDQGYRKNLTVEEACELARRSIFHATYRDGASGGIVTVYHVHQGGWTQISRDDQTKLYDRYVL

Homo sapiens = organism: Homo sapiens; experiment: To identify inhibition of the IFN signalling (Jak-Stat) pathway via expression of an eGFP reporter gene under the control of an IFN-stimulated response element (ISRE) containing MxA promoter.; assay type: functional; details: 30 µM
[7] = biological target: T4, Tyrosyl-tRNA synthetase, putative (Trypanosoma cruzi (strain CL Brener)) (UniProt Q4DSP6); experiment: Trypanosoma cruzi tyrosyl tRNA synthetase (TcYRS) _High Tyrosine SOP; assay type: functional; details: 30 µM; further: in the data most compounds retested in dose-response had high values
T4 sequence (whole entry): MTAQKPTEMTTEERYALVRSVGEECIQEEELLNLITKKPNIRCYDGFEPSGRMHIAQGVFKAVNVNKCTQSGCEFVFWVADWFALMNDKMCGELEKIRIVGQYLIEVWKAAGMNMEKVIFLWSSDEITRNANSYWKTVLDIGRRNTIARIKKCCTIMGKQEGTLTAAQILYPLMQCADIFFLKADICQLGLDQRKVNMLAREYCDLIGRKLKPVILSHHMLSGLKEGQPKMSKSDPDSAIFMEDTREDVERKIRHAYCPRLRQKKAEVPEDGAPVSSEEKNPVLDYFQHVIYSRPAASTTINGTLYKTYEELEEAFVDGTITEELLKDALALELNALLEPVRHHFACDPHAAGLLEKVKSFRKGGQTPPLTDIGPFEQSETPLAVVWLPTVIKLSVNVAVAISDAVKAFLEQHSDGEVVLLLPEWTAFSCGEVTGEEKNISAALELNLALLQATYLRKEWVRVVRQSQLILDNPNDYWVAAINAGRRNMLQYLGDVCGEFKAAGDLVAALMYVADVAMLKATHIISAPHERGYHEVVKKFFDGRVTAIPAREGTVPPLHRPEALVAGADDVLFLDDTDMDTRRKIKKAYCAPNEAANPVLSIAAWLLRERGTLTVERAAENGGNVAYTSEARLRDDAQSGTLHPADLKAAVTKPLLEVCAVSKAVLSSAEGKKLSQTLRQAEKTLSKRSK

[8] = biological target: T4, Tyrosyl-tRNA synthetase, putative (Trypanosoma cruzi (strain CL Brener)); experiment: Trypanosoma cruzi tyrosyl tRNA synthetase (TcYRS) SOP; assay type: functional; details: 30 µM
[9] = biological target: Chromo domain-containing protein 1 (Saccharomyces cerevisiae (strain ATCC 204508 / S288c) (Baker's yeast)) (UniProt P32657); experiment: ScCHD-1 Enzyme Inhibition Assay; assay type: functional; details: 30 µM; further: in the data most compounds retested in dose-response had high values
Sequence of Chromo domain-containing protein 1 (Saccharomyces cerevisiae (strain ATCC 204508 / S288c) (Baker's yeast)) (P32657 whole entry, the tested form may be a part): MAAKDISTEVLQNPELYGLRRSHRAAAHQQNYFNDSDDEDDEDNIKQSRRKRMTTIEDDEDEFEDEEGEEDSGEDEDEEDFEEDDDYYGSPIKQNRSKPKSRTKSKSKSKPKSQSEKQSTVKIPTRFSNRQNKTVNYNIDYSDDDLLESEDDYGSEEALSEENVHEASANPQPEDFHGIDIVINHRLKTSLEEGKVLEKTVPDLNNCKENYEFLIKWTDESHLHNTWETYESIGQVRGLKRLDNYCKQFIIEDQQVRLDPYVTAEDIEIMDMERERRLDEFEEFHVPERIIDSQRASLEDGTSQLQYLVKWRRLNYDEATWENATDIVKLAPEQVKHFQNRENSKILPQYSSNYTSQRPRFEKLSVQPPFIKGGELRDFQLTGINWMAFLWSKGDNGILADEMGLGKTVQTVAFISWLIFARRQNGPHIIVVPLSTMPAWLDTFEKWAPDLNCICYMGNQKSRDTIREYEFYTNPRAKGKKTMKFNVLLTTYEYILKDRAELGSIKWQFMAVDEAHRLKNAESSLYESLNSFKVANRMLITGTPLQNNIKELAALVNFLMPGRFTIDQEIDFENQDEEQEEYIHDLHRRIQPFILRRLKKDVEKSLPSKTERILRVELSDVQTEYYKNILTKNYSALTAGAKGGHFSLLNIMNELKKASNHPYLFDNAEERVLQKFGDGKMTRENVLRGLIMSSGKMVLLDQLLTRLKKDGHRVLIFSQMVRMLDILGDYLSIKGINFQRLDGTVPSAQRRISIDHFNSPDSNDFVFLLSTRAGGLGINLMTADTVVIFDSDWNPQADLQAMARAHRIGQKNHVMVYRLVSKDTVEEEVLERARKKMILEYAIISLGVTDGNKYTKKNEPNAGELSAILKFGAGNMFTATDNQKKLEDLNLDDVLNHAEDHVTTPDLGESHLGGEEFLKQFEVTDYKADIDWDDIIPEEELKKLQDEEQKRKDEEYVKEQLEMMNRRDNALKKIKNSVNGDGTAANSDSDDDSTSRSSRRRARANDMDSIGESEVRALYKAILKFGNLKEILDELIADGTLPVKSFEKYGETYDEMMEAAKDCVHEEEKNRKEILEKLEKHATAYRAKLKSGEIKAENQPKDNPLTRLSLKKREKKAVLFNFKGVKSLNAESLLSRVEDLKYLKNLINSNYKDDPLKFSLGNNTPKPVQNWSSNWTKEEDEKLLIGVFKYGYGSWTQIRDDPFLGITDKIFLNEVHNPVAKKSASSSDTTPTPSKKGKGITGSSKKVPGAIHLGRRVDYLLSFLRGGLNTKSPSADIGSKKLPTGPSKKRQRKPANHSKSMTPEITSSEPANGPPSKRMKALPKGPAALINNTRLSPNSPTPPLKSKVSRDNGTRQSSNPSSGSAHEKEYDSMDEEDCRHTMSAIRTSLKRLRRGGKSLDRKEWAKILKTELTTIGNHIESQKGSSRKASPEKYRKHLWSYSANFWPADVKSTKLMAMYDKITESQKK

Compound	Percent Effect [1] [%]	Percent Effect [2] [%]	Percent Effect [3] [%]	Percent Effect [4] [%]	Percent Effect (Trypanosoma cruzi) [%]	Percent Effect [5] [%]	Percent Effect [6] [%]	Percent Effect (Homo sapiens) [%]	Percent Effect [7] [%]	Percent Effect [8] [%]	Percent Effect [9] [%]
Cc1cncc(C2CCCN(C(=O)c3scnc3C)C2)n1 (stereo unspecified)	-5.85	1.35	3.8	2.37	0.395	-2.09	7.33	2.09	3.23	11.7	-22.3
O=C(CCc1nccs1)N1CCCC(N2CCNC2=O)C1 (stereo unspecified)	-3.25	11	5.41	-1.3	-2.35	5	8.16	4.48	4.3	10	-4.2
CCS(=O)(=O)N1CCC2(CCC2NC(=O)c2ccn(C)c2)CC1 (stereo unspecified)	-3.75	10.8	1.1	-0.914	3.62	-6.69	18.8	-26	4.32	15.4	-3.62
Cc1ccccc1C1(C(=O)NCCN2CCCC2)CCOCC1	-0.0334	10.8	-6.54	-0.683	-0.283	-8.42	16.2	20.7	9.36	18.5	-8.78
Cn1ccc(CN2CCC(COC3CCCC3)CC2)cc1=O	-2	-59.5	-8.16	2.17	2.15	3.66	11.2	26.8	-10.4	17.7	-25.3
O=C(c1ccccc1OCC1CC1)N1CCCC(n2ccnc2)C1 (stereo unspecified)	1.84	1.27	11.2	-0.0308	3.18	5.81	10.3	-14	2.08	7.59	-6.24
CNc1cncc(C2CCCN2Cc2ccccc2OCC(=O)O)n1 (stereo unspecified)	-4.52	-52.7	7.74	0.809	-3.75	-2.55	9.52	5.72	1.07	3.9	0.143
Cc1cc(C)nc(CCNC(=O)[C@H]2CNC[C@@H](C(=O)N3CCCC3)C2)n1	-5	0	2.23	-0.778	-8.33	-5.59	5.91	29.4	2.08	3.7	-3.88
c1cnnc(N2CCCC2CNc2nc3ccccc3o2)c1 (stereo unspecified)	-5.3	11.4	3.62	9.59	1.33	4.95	11.5	11.9	0	20.2	-16
Cc1cnn(CC2CN(CCN3CCCC3=O)CCO2)c1 (stereo unspecified)	-6.18	5.41	-4.61	8.1	8.7	0.744	7.3	-3.36	-3.23	11.1	-4.96
c1ncn(Cc2cnc3n2CCN(Cc2ccsc2)CC3)n1	-7.34	5.33	7.1	2.34	-5.32	-2.1	5.9	14.2	2.13	8.97	2.03
